Assay results from the supplement of paper PMC3334620.
In all, about 33,000 sequences were measured (“E-score (-0.5 to 0.5)”: median about -0.0034, highest 2% from about 0.25 on). For the sample, the highest values were picked, then their nearest neighbours and some sequences at random.

What follows are sequences tested against T1, Yap3 (UniProt P38749) (assay: PBM E-score (8-mer binding enrichment) (E-score (-0.5 to 0.5)); higher = stronger / more preferred TF binding). Conditions: protein concentration: 100 nM; construct: GST-full length.
T1 sequence: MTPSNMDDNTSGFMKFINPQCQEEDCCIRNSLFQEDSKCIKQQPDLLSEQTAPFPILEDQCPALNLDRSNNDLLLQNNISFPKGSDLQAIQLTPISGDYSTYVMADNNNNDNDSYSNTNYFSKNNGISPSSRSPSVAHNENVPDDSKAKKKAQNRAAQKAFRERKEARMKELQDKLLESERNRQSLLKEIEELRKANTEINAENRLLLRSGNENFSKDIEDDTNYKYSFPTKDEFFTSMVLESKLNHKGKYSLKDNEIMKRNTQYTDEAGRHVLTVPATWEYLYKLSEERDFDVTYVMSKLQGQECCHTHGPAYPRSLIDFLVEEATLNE
Experimental: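 Universal 'all 10-mer' protein binding microarrays (Agilent AMADID 015681) probed with GST-tagged S. cerevisiae TFs (full-length or DBD) made by in vitro transcription/translation (PURExpress), about 100-200 nM. Bound TF was detected with fluorescent anti-GST. Each ungapped 8-mer (which stands for itself and its reverse complement) is scored by the PBM enrichment score (E-score), a modified Wilcoxon-Mann-Whitney statistic from -0.5 to +0.5, computed with the Universal PBM Analysis Suite. Scale: above 0.35 generally sequence-specific binding.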

Sequence | PBM E-score
AGCATGAC | -0.037
CATTATAA | 0.0345
GTTACCAA | 0.221
AACAAAAA | 0.307
CAATATCA | 0.167
CACAACTA | 0.262
GTATAATA | 0.287
GATAAAAC | 0.219
ATTAAATG | 0.266
ATACAAGG | 0.145
AGAGCCAG | -0.175
AATTATCC | 0.133
TCGTCGAA | 0.0355
TATCTGCA | 0.0463
AACGACAT | 0.202
CCTTAAAG | 0.06
CACAACTG | -0.0612
ACAAATAG | 0.202
TATCATGA | 0.0822
CTATCTTA | 0.126
AACGGATA | 0.255
AATAAAAT | 0.239
TTGGCCAA | -0.0814
GATATTCA | 0.0491
CAACCGCC | -0.103

Sequence | PBM E-score
CTTGTTAA | 0.022
ATACTAGC | 0.0285
ACCACCAC | -0.00648
CATATTTC | 0.0493
CTATTAAA | 0.135
CCTTTATA | 0.0052
AATTGGTA | 0.158
CTAATTTA | 0.19
GTAAGCAA | 0.27
AGAGAAAT | 0.142
CTGAGACA | -0.0945
GTAAAGTA | 0.251
ATCCGATG | 0.0814
GGAATTAA | 0.233
CACATAAG | 0.053
CTTTTGCA | 0.227
AGAATACG | 0.0873
GTTTTAAA | 0.235
CATTAGTC | 0.0988
ACCAAAAC | 0.104
ATATTCAC | 0.254
GAACCCTA | -0.054
GCTCGCGA | 0.109
AACCATAT | 0.266
AAAAGTGA | 0.132

Sequence | PBM E-score
AACCTTCG | 0.0416
ATCATAAG | 0.247
AATATCTG | 0.084
CGGCGTAC | -0.15
CGTTTATA | 0.28
CACGGCCG | -0.0612
AAATACAT | 0.154
ACATATAC | 0.146
CAAGCAAA | 0.00556
CCGCTCGC | -0.178
CATATTAA | 0.299
GTCCATAA | -0.0433
ACTAAGAA | 0.205
ATGACGTG | 0.127
ACGCACGT | -0.206
TACAGCTA | -0.115
GAACCAAA | -0.0377
AATTAGGG | -0.107
AAAAATTA | 0.29
CATAATGA | 0.118
ATCAATTC | -0.0493
ACTAATAC | 0.288
AGTGAAGG | 0.0123
GACGAAAA | 0.264
ATGATTAG | 0.124

Sequence | PBM E-score
ATGTAATA | 0.371
AATAGTAA | 0.258
CGGTGTGA | 0.115
ATCTAGAT | -0.0211
GGAAAGAA | 0.0609
CTTGAAAA | 0.161
AATTAGTA | 0.369
AGAACAAA | 0.291
CAGTTAGG | 0.149
GGTCAGTA | -0.139
ACAGACAC | -0.0498
CCCATTGA | -0.0177
ATAATTCG | 0.242
GCTAATAA | 0.144
ACATACCC | 0.0479
TGGTATAA | 0.268
ATTTAGTG | 0.204
ATATACAA | 0.322
AATAAAGA | 0.156
AGAAGATC | -0.0464
ACTACTAA | 0.0558
ACACCACA | 0.0359
ACACGTAA | 0.217
GTGCTTTA | 0.121
CCGATGTC | 0.0178

Sequence | PBM E-score
AAATTACT | 0.304
AAACATAA | 0.202
ACATGTAT | 0.262
AGTTATTC | 0.096
GATTGGAC | 0.0901
ACTGGTAA | 0.184
GATGTCCC | -0.134
ATGATCGA | 0.0147
TATGATAA | 0.228
ACACCATA | 0.164
AGTGCATA | -0.0677
CTATTACC | -0.0641
CCATATGA | 0.00159
AATCAACC | -0.0555
AAATATGA | 0.224
ATTATAAA | 0.231
ATATCATG | 0.101
AATCAGGA | 0.0679
CCAGGTTC | -0.317
GTACGTAC | 0.0261
ATGGTTCC | 0.0898
GTTATTCA | 0.193
ACGATACC | 0.157
CCCAAAGG | -0.2
CATATATG | 0.126

Sequence | PBM E-score
CATTTTAG | 0.121
AAATTAAC | 0.136
GGTCTAGA | -0.104
TATATTCA | 0.259
AAGACAAC | 0.267
CATTACGA | 0.149
CTAAAATA | 0.148
ACAAAAAC | 0.143
ACTATATG | 0.193
AGACAATA | 0.339
ACTCCAAT | 0.0453
AGCTTTCC | -0.0722
AGTTTTCC | 0.0722
TCGGATAA | 0.143
GAGAAGCA | -0.118
ACGCTGAA | -0.00885
CACCACAC | 0.096
CAAATATC | 0.285
TTATAAAA | 0.256
AAGATACA | 0.262
AGCGCGCA | 0.24
GTAATAGA | 0.223
CTGCACTC | 0.0431
ACATGGGT | -0.0457
GTCCTATA | -0.0462

Sequence | PBM E-score
AAAAATTT | 0.145
TCGCGCCA | -0.0451
AATATCAT | 0.277
CGGTTTTA | -0.106
ATAATCTA | 0.229
AATTTAAT | 0.261
AGAAATCA | 0.0967
CATAGCAC | 0.0592
ACGGCAAA | 0.134
GCTTTGTA | 0.259
CGCACATA | -0.0836
GATACAAA | 0.162
ACTCTACC | 0.0336
CGACGTAA | 0.19
ACTCGTTC | -0.0576
CGACCCAC | -0.219
ATTTTACG | 0.309
AATCTCAA | 0.134
ATCACTCG | 0.0758
CATTATTC | 0.185
ATGTAGTA | 0.237
GCCGAATA | 0.115
ATTGGGCA | -0.0331
ACTTTACT | 0.284
GTACAGAA | -0.00324

Sequence | PBM E-score
CTCCAGGC | -0.0968
TCTAATAA | 0.167
AATTTTAC | 0.258
GAATAGAA | 0.125
ACCGTCGG | -0.163
CATGAGTA | 0.0202
AACAATAT | 0.329
CTACATAA | -0.0287
TCCATGGA | 0.142
GAGACGGC | -0.138
ATTTCGAC | -0.0412
AAGAACGA | 0.142
GCTACTAA | 0.138
CATGCACC | -0.191
CTATGATC | -0.0167
ACTTACGA | 0.315
GGAACAAA | 0.311
TATTACGA | 0.326
TATTTCCA | 0.00077
ACCTAAAA | 0.0796
CTACCATA | 0.152
AATAAATA | 0.315
GTACGTTA | 0.256
AACTAATG | 0.23
ATAAGATG | 0.176

Sequence | PBM E-score
CTAAATAC | 0.0333
AAACTAAT | 0.272
ATGAAAAA | 0.278
AATTATAG | 0.234
GTCGCACA | -0.0581
AAAAACTA | 0.256
AAGGTTCC | -0.0546
AGTGGTTA | 0.142
AGATGACG | 0.108
TCCTACAA | 0.0495
ATTTTCCC | 0.0787
ACAAGTAA | 0.0548
GAATCAAA | 0.0372
CCATTACA | 0.272
CCACTAAG | 0.0472
ATTAAATC | 0.211
ATGCAGAC | -0.0609
CCTGGGTA | -0.172
GACTGAAA | 0.0541
AATTACTA | 0.325
ATGGGTAG | -0.0623
CTCGCTGC | -0.0528
TTAACGAA | 0.179
CCTAAGGC | -0.38
AAAAAAAC | 0.151
